High-throughput results (PubChem)
The list is not random: actives were taken first. Their share in the collection is about 1.6%.
KCNQ2 enhance: potentiators of rat KCNQ2 potassium channel | CHO-K1 KCNQ2, FluxOR thallium flux fluorescence; active compounds read high | B-score at 10 µM | 0.54% of 310,000 active;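 active means fluorescence ratio B-score at least 3 SD of library B-scores, with initial fluorescence B-score within 3 of them, cut at about 5.3 in these data; same plate scores as AID 2156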;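 further: B-score of peak minus minimum over baseline fluorescence ratio after K+ and Tl+ stimulus; positive B-score means potentiation of KCNQ2 with more thallium influx and brighter signal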
KCNQ2 inh: rat KCNQ2 potassium channel inhibitors, primary screen, cell-based, CHO-K1, FluxOR thallium flux, B-score | 20 min; active compounds read low | B-score at 10 µM | 1.1% of 310,000 active;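 active means fluorescence ratio B-score at most minus 3 library SDs, with starting brightness B-score within 2 library SDs, cut at about -5.5 in these data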
Kir21 conf inh: mouse Kir2.1 channel blockers, retest, confirmation, cell-based, FluxOR thallium flux, duplicate. Tl flux remaining, % of negative control (active compounds read low), % at 10 µM. Kir2.1-expressing cells, FluxOR thallium flux fluorescence; active compounds read low. 41% of 2,300 active. shares compounds with KCNQ2 enhance;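 active means Primary-screen hit whose thallium flux fell at least 3 control SD below untreated wells in both duplicates, with normal baseline fluorescence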;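 further: 0% = blank wells without stimulus and 100% = stimulated no-compound controls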
Target sequence (P35561 whole entry, looked up): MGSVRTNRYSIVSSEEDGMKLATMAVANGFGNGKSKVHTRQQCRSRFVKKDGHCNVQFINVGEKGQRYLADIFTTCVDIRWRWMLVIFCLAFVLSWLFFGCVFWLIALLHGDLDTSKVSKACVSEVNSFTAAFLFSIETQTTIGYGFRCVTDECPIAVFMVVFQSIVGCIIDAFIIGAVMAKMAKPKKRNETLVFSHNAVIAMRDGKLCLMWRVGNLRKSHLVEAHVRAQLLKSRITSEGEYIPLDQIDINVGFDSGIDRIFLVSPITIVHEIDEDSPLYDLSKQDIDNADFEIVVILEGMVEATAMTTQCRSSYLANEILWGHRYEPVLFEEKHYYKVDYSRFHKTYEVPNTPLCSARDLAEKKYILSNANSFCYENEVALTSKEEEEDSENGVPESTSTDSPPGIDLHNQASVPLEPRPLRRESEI
HEK293 Tl flux: counter-screen for Kir2.1 inhibitors: effect in parental HEK293 cells. shares compounds with KCNQ2 enhance. FluxOR thallium flux fluorescence; 0% = unstimulated blank wells. FluxOR signal as % of negative control (100 = no effect), % at 10 µM. 19% of 2,300 active. AID 2105;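 active means dye signal at least 3 control SD above or below untreated wells in both duplicates, raw fluorescence within 3, either direction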;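 further: percent is based on the flux ratio of peak minus minimum fluorescence over baseline F0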
CHO-K1 Tl ctr: nonspecific thallium flux increase in parental CHO-K1, confirmation, counter-screen for KCNQ2 potentiator project, cell-based, FluxOR thallium flux, duplicate | shares compounds with KCNQ2 enhance | parental CHO-K1 cells, FluxOR thallium flux fluorescence; zero = vehicle mean+3SD, 100% = vehicle-minus-blank window | activity increase over 3SD of controls, % at 10 µM | 43% of 1,200 active;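 active means signal rise of at least 3 SD above the untreated control mean, in both duplicate wells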;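 further: counter screen of KCNQ2 potentiator hits so any rise reflects channel-independent effects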
KCNQ1 pot spec: human KCNQ1 channel potentiation off-target, confirmation, selectivity assay for KCNQ2 potentiator project, cell-based, CHO, FluxOR thallium flux; shares compounds with KCNQ2 enhance; 28% of 1,200 active; CHO KCNQ1 stable, FluxOR thallium flux fluorescence; beyond 3SD, as % of vehicle-control signal; activation over 3SD threshold, % at 10 µM;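 active means fluorescence ratio rise of at least 3 SD of vehicle wells above their mean, in both replicate wells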;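 further: 0% = vehicle mean plus 3 SD and 100% = vehicle minus unstimulated blank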
KCNQ2 pot conf: rat KCNQ2 channel potentiators, confirmation, cell-based, CHO, FluxOR thallium flux, duplicate; shares compounds with KCNQ2 enhance; CHO-KCNQ2 cells, FluxOR thallium flux fluorescence; potentiation, less the hit threshold, % at 10 µM; 68% of 1,200 active;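 active means fluorescence ratio rising 3 SD or more over the vehicle control mean in both replicates, plus primary screen hit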;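 further: peak minus minimum thallium fluorescence divided by baseline after K/Tl stimulus; 0% = vehicle mean plus 3 SD and 100% = vehicle minus unstimulated blank difference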
Kir2-1 sel: mouse Kir2.1 channel activation off-target, confirmation, selectivity assay for KCNQ2 potentiator project, cell-based, HEK293, FluxOR thallium flux; shares compounds with KCNQ2 enhance; HEK293 Kir2.1, FluxOR thallium flux fluorescence; activity over 3SD threshold, % at 10 µM; 2% of 1,200 active; AID 2345, 2010;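 active means fluorescence ratio rise of at least 3 SD above the vehicle-control mean, seen in both replicates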;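 further: 0% = vehicle mean plus 3 SD and 100% = vehicle minus no-stimulus blank window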
KCNQ2 W236L MoA: potentiators of retigabine-insensitive KCNQ2 W236L, mechanism study for KCNQ2 potentiator project, cell-based, rat KCNQ2 W236L, CHO, automated patch clamp | shares compounds with KCNQ2 enhance | automated patch clamp current | current increase over 3SD of negative controls (%), active compounds read high, % at 25 µM | 10% of 940 active | AID 2558, 2010;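 active means current increase at least 3 SD of the untreated controls above them in both duplicate recordings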
Numbers without * were called inactive; ! = not active in a repeat.

What do the screens show for `CCCOCc1ccc(O)c2ncccc12`?
KCNQ2 enhance: 3.79; KCNQ2 inh: inactive

Results for CC(C)CNC(=O)[C@H](Cc1ccccc1)NC(=O)c1cccs1 ?
KCNQ2 inh: inactive

What do the screens show for `Cc1ccc(-c2nc(-c3ccncc3)no2)cc1`?
KCNQ2 enhance: 0.06; KCNQ2 inh: inactive

Results for CCc1ccc(-c2nc(CN3CCCC(C(=O)O)C3)c(C)o2)cc1 (stereo unspecified) ?
KCNQ2 inh: inactive

Results for CN1CCC(OC(=O)c2cc3cc(Br)ccc3oc2=O)CC1 ?
KCNQ2 inh: inactive

What do the screens show for `CCOc1ccc(N=C2NC(=O)S/C2=C\c2ccc(N(C)C)cc2)cc1`?
KCNQ2 enhance: 0.46; KCNQ2 inh: inactive

Results for COc1ccc(C(=O)NNC(=O)C(=O)Nc2cccc3ccccc23)cc1 ?
KCNQ2 enhance: 10.2*; KCNQ2 inh: inactive; Kir21 conf inh: inactive; HEK293 Tl flux: 156.5%*; CHO-K1 Tl ctr: 2.3*; KCNQ1 pot spec: -20.3; KCNQ2 pot conf: -2.0; Kir2-1 sel: -22.9; KCNQ2 W236L MoA: inactive

Results for CN1/C(=C\C(=O)C[n+]2ccc3ccccc3c2)C(C)(C)c2ccccc21 ?
KCNQ2 enhance: 1.23; KCNQ2 inh: inactive

What do the screens show for `CCCN(C(=O)c1ccc(OCC(C)C)cc1)c1c(N)n(Cc2ccccc2)c(=O)[nH]c1=O`?
KCNQ2 enhance: 1.78; KCNQ2 inh: inactive

How did COc1ccc(OCCCC(=O)OCC(=O)NNC(=O)c2ccc([N+](=O)[O-])cc2)cc1 do in these assays?
KCNQ2 enhance: 1.64; KCNQ2 inh: inactive

Results for CCOC(=O)c1cc2c(=O)n3ccccc3nc2n(CCCOC)c1=NC(=O)c1ccncc1 ?
KCNQ2 enhance: 8.61*; KCNQ2 inh: inactive; Kir21 conf inh: inactive; HEK293 Tl flux: inactive; CHO-K1 Tl ctr: -10.1; KCNQ1 pot spec: -13.2; KCNQ2 pot conf: -27.5; Kir2-1 sel: -33.9

Results for CCCC1S/C(=N/N=C/c2ccc(OC)cc2)N(Cc2ccc(OC)cc2)C1=O (stereo unspecified) ?
KCNQ2 inh: inactive

What do the screens show for `COc1ccc(C(=O)CC(c2ccccc2)C2C(=O)CCCC2=O)cc1` (stereo unspecified)?
KCNQ2 enhance: 0.02; KCNQ2 inh: inactive

What do the screens show for `CSc1ccc2c(c1)C(N1CCN(C)CC1)Cc1ccccc1S2` (stereo unspecified)?
KCNQ2 enhance: -6.79; KCNQ2 inh: -6.79*!; Kir21 conf inh: 39.5%*; HEK293 Tl flux: inactive

How did O=C1ON=C(c2ccccc2)/C1=C/c1ccc(O)cc1 do in these assays?
KCNQ2 inh: inactive; Kir21 conf inh: inactive; HEK293 Tl flux: inactive

How did CC1=C(C(=O)OC2CCCCCCC2)C(c2cccc(O)c2)NC(=O)N1 (stereo unspecified) do in these assays?
KCNQ2 enhance: 20.3*; KCNQ2 inh: inactive; Kir21 conf inh: inactive; HEK293 Tl flux: inactive; CHO-K1 Tl ctr: -0.3; KCNQ1 pot spec: -6.8; KCNQ2 pot conf: 81.6*; Kir2-1 sel: -19.1; KCNQ2 W236L MoA: 29.3%*

How did CCn1cc(CCCC(=O)NCc2ccccc2OC)c2ccccc21 do in these assays?
KCNQ2 inh: inactive

How did Fc1ccc(CN2CCCN(Cc3nc(-c4ccc5c(c4)OCO5)no3)CC2)cc1 do in these assays?
KCNQ2 inh: inactive; Kir21 conf inh: 44.5%*; HEK293 Tl flux: inactive

What do the screens show for `CC(=O)N1c2ccc(S(=O)(=O)NCC3CCC(C(=O)N4CCCC(C)C4)CC3)cc2CC1C` (stereo unspecified)?
KCNQ2 enhance: 0.01; KCNQ2 inh: inactive

Results for O=C(NCc1ccc2c(c1)OCO2)C1CCN(S(=O)(=O)c2cccs2)CC1 ?
KCNQ2 enhance: 1.13; KCNQ2 inh: inactive

Results for C/C(=N\O)C(=O)C(CN1CCCCC1)CN1CCCCC1 ?
KCNQ2 enhance: 6.04*; KCNQ2 inh: inactive; Kir21 conf inh: inactive; HEK293 Tl flux: inactive; CHO-K1 Tl ctr: -6.4; KCNQ1 pot spec: 35.4*; KCNQ2 pot conf: -2.4; Kir2-1 sel: -31.2

Results for COc1ccccc1CNC(=O)CNC(=O)c1ccc(Br)o1 ?
KCNQ2 enhance: 1.42; KCNQ2 inh: inactive

How did CCc1ccccc1N(C(=O)c1snc(C(N)=O)c1N)C(C(=O)NCC1CCCO1)c1ccc(C)o1 (stereo unspecified) do in these assays?
KCNQ2 enhance: 2.68; KCNQ2 inh: inactive

How did O=C(OCC(=O)N1CCc2ccccc21)c1nc(Cl)ccc1Cl do in these assays?
KCNQ2 enhance: 0.9; KCNQ2 inh: inactive

Results for COc1cc2c(cc1Cl)/C(=C\CCN(C)C)c1ccccc1S2 ?
KCNQ2 inh: inactive

How did Cc1c(NC(=O)c2ccc([N+](=O)[O-])o2)cccc1-c1nc2ncccc2o1 do in these assays?
KCNQ2 inh: inactive

What do the screens show for `CSc1scc2c1-c1nc(SCC(=O)C(C)(C)C)ncc1CC2`?
KCNQ2 enhance: 6.68*; KCNQ2 inh: inactive; Kir21 conf inh: inactive; HEK293 Tl flux: inactive; CHO-K1 Tl ctr: -10.9; KCNQ1 pot spec: 61.0*; KCNQ2 pot conf: 2.8*; Kir2-1 sel: -37.2; KCNQ2 W236L MoA: inactive

What do the screens show for `CC1CCc2c(sc3ncnc(SCC(=O)Nc4ccc(C(=O)O)cc4)c23)C1` (stereo unspecified)?
KCNQ2 enhance: 0.97; KCNQ2 inh: inactive

Results for Cc1ccc(S(=O)(=O)Nc2cc(=O)[nH]c(SCC(=O)Nc3cccc(C)c3)n2)cc1 ?
KCNQ2 enhance: 5.29*; KCNQ2 inh: inactive; Kir21 conf inh: inactive; HEK293 Tl flux: inactive; CHO-K1 Tl ctr: 30.2*; KCNQ1 pot spec: -5.2; KCNQ2 pot conf: 17.7*; Kir2-1 sel: -33.3; KCNQ2 W236L MoA: inactive

How did CC(=O)N/N=c1\sc2ccccc2n1C do in these assays?
KCNQ2 enhance: 0.49; KCNQ2 inh: inactive

Results for CCCc1nnc(NC(=O)c2nc(S(=O)(=O)Cc3ccc(C)cc3)ncc2Cl)s1 ?
KCNQ2 enhance: 10.2*; KCNQ2 inh: inactive; CHO-K1 Tl ctr: -10.9; KCNQ1 pot spec: -12.7; KCNQ2 pot conf: 55.3*; Kir2-1 sel: -67.8; KCNQ2 W236L MoA: 24.9%*

How did NC(=S)Nc1ccc(C(F)(F)F)cc1Cl do in these assays?
KCNQ2 enhance: 0.4; KCNQ2 inh: inactive

What do the screens show for `O=C(CCCl)N1CCN(c2nc(-c3ccccc3)cs2)CC1`?
KCNQ2 enhance: 1.01; KCNQ2 inh: inactive
